# Test results reported in the supplement of paper PMC4466140.
# How the values were obtained:
# Assay in all cases: SPOT peptide array binding signal intensity (averaged, normalized) (arbitrary units (background-subtracted, floor 0; scale differs between SH3 domains)); higher = stronger binding of the SH3 domain to the peptide
# [1] = target: CaNbp2
# Procedure, shortened: (§1)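 GST-SH3 fusions from four yeast species, purified on glutathione Sepharose, were incubated at 10 μg/ml overnight at 4°C on membranes of synthetic 15-mer peptides in which cysteines were replaced with serines. Binding signal is the normalized, background-subtracted spot intensity averaged over replicates, in domain-specific arbitrary units.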
# [2] = target: CaRvs167
# Procedure, shortened: as §1
# [3] = target: CaRvs167-3
# Procedure, shortened: as §1
# [4] = target: CaSho1
# Procedure, shortened: as §1
# [5] = target: CaSla1-D1-D2
# Procedure, shortened: as §1
# [6] = target: CaSla1-D3
# Procedure, shortened: as §1
# [7] = target: ScAbp1
# Procedure, shortened: as §1
# [8] = target: ScBbc1
# Procedure, shortened: as §1
# [9] = target: ScBem1-D1
# Procedure, shortened: as §1
# [10] = target: ScBzz1-D1
# Procedure, shortened: as §1
# [11] = target: ScBzz1-D2
# Procedure, shortened: as §1
# [12] = target: ScCyk3
# Procedure, shortened: as §1
# [13] = target: ScFus1
# Procedure, shortened: as §1
# [14] = target: ScHof1
# Procedure, shortened: as §1
# [15] = target: ScHse1
# Procedure, shortened: as §1
# [16] = target: ScLsb1
# Procedure, shortened: as §1
# [17] = target: ScLsb2
# Procedure, shortened: as §1
# [18] = target: ScLsb3
# Procedure, shortened: as §1
# [19] = target: ScLsb4
# Procedure, shortened: as §1
# [20] = target: ScMyo3
# Procedure, shortened: as §1
# [21] = target: ScMyo5
# Procedure, shortened: as §1
# [22] = target: ScNbp2
# Procedure, shortened: as §1
# [23] = target: ScPex13
# Procedure, shortened: as §1
# [24] = target: ScRvs167
# Procedure, shortened: as §1
# [25] = target: ScSho1
# Procedure, shortened: as §1
# [26] = target: ScSla1-D1-D2
# Procedure, shortened: as §1
# [27] = target: ScSla1-D3
# Procedure, shortened: as §1
# [28] = target: SpAbp1-D1
# Procedure, shortened: as §1
# [29] = target: SpBbc1
# Procedure, shortened: as §1
# [30] = target: SpBzz1-D1
# Procedure, shortened: as §1
# [31] = target: SpBzz1-D2
# Procedure, shortened: as §1
# [32] = target: SpCyk3
# Procedure, shortened: as §1
# [33] = target: SpHof1
# Procedure, shortened: as §1
# [34] = target: SpHof1-2
# Procedure, shortened: as §1
# [35] = target: SpHof1-3
# Procedure, shortened: as §1
# [36] = target: SpHse1
# Procedure, shortened: as §1
# [37] = target: SpLsb1
# Procedure, shortened: as §1
# [38] = target: SpLsb4
# Procedure, shortened: as §1
# [39] = target: SpMyo1
# Procedure, shortened: as §1
# [40] = target: SpNbp2
# Procedure, shortened: as §1
# [41] = target: SpPex13
# Procedure, shortened: as §1
# [42] = target: SpRvs167
# Procedure, shortened: as §1
# [43] = target: SpSla1-D1-D2
# Procedure, shortened: as §1
# [44] = target: SpSla1-D3
# Procedure, shortened: as §1
binder,measurement,setting,value
ATKSASPTLPTRRSR,SPOT peptide array binding signal intensity,[1],77
same,SPOT peptide array binding signal intensity,[2],607
same,SPOT peptide array binding signal intensity,[3],9.25
same,SPOT peptide array binding signal intensity,[4],23
same,SPOT peptide array binding signal intensity,[5],1430
same,SPOT peptide array binding signal intensity,[6],1.75
same,SPOT peptide array binding signal intensity,[7],192
same,SPOT peptide array binding signal intensity,[8],405
same,SPOT peptide array binding signal intensity,[9],30
same,SPOT peptide array binding signal intensity,[10],95
same,SPOT peptide array binding signal intensity,[11],52
same,SPOT peptide array binding signal intensity,[12],32
same,SPOT peptide array binding signal intensity,[13],14
same,SPOT peptide array binding signal intensity,[14],3.5
same,SPOT peptide array binding signal intensity,[15],172
same,SPOT peptide array binding signal intensity,[16],651
same,SPOT peptide array binding signal intensity,[17],13.5
same,SPOT peptide array binding signal intensity,[18],5480
same,SPOT peptide array binding signal intensity,[19],2750
same,SPOT peptide array binding signal intensity,[20],1.5
same,SPOT peptide array binding signal intensity,[21],5
same,SPOT peptide array binding signal intensity,[22],63.5
same,SPOT peptide array binding signal intensity,[23],511
same,SPOT peptide array binding signal intensity,[24],1320
same,SPOT peptide array binding signal intensity,[25],65.5
same,SPOT peptide array binding signal intensity,[26],726
same,SPOT peptide array binding signal intensity,[27],25.8
same,SPOT peptide array binding signal intensity,[28],356
same,SPOT peptide array binding signal intensity,[29],27
same,SPOT peptide array binding signal intensity,[30],366
same,SPOT peptide array binding signal intensity,[31],1
same,SPOT peptide array binding signal intensity,[32],3
same,SPOT peptide array binding signal intensity,[33],732
same,SPOT peptide array binding signal intensity,[34],83
same,SPOT peptide array binding signal intensity,[35],110
same,SPOT peptide array binding signal intensity,[36],77
same,SPOT peptide array binding signal intensity,[37],90
same,SPOT peptide array binding signal intensity,[38],7440
same,SPOT peptide array binding signal intensity,[39],46.8
same,SPOT peptide array binding signal intensity,[40],21.5
same,SPOT peptide array binding signal intensity,[41],17
same,SPOT peptide array binding signal intensity,[42],2470
same,SPOT peptide array binding signal intensity,[43],334
same,SPOT peptide array binding signal intensity,[44],≤ 0
